In the supplement of paper PMC13380429:
A number with no mark means an inactive call.

System: Vero E6 infected with SARS-CoV-2
Experiment: inhibition of SARS-CoV-2 cytopathic effect; higher = more antiviral protection, active = above 15
Settings: 48 h

Row | Structure (SMILES) | inhibition of SARS-CoV-2 cytopathic effect (1 nM) [%] | inhibition of SARS-CoV-2 cytopathic effect (8.33 nM) [%] | inhibition of SARS-CoV-2 cytopathic effect (100 nM) [%] | inhibition of SARS-CoV-2 cytopathic effect (833.33 nM) [%] | inhibition of SARS-CoV-2 cytopathic effect (10000 nM)
1 | COc1ccc(-c2cc3c(C)nc(N)nc3n([C@H]3CC[C@H](OCCO)CC3)c2=O)cn1 | -0.21 | 2.83 | 0.43 | -10.1 | -10.3%
2 | COc1ccc(CN2C(=O)C(=O)c3cc(OC(F)(F)F)ccc32)cc1 | -0.15 | 1.14 | 1.79 | 1.75 | 6.79%
3 | CCCOc1ccc(Br)cc1-c1cc(-c2ccc(Cl)cc2)[nH]c1-c1ccncc1 | -1.64 | 0.84 | 0.25 | -0.83 | -5.61%
4 | CC(C)=CCc1c(O)cc(O)c2c(=O)c(O)c(-c3ccc(C(F)(F)F)cc3)oc12 | 2.04 | 1.52 | 3.93 | 2.83 | 2.95%
5 | CCNC(=O)c1noc(-c2cc(C(C)C)c(O)cc2O)c1-c1ccc(CN2CCOCC2)cc1 | 0.97 | -0.58 | -1.84 | 0.4 | -4.07%
6 | CC(=O)O[C@]1(C(C)=O)CC[C@H]2[C@@H]3C=C(Cl)C4=CC(=O)CC[C@]4(C)[C@H]3CC[C@@]21C [chlormadinone-acetate] | -13.3 | -12.7 | -10.2 | -13.4 | -13%
7 | O=Nc1c(-c2c(O)[nH]c3cc(Br)ccc23)[nH]c2ccccc12 [GSK-3-inhibitor-IX] | -0.14 | 0.68 | 1.64 | 13.8 | -4.11%
8 | COc1cccc([C@@H](C)NCCCc2ccccc2Cl)c1 [tecalcet] | 1.64 | 1.12 | 3.52 | -0.64 | -3.1%
9 | COc1cc(COc2cc(N)c(Cl)cc2C(=O)CCC2CCN(CCNS(C)(=O)=O)CC2)cc(OC)c1 | 0.91 | 2.62 | -0.09 | 2.63 | 28.3% (active)
10 | Oc1ccc([C@H]2COc3cc(O)ccc3C2)cc1 [equol] | -2.73 | -1.03 | -2.88 | 3.83 | 0.31%
11 | O=C1[C@@H]2[C@H]3CC[C@H](C3)[C@@H]2C(=O)N1C[C@@H]1CCCC[C@H]1CN1CCN(c2nsc3ccccc23)CC1 [lurasidone] | -0.28 | 0.05 | 1.73 | 3.11 | -6.2%
12 | CCOC(=O)c1ncn2c1[C@@H]1CCCN1C(=O)c1cc(OC)ccc1-2 | -0.88 | 0.22 | 0.35 | -0.77 | 0.55%
13 | CC1Cc2ccccc2N1NC(=O)c1ccc(Cl)c(S(N)(=O)=O)c1 (stereo not given) [indapamide] | 0.88 | 2.8 | 0.11 | 1.3 | 1.05%
14 | O=S(=O)(NCC1CC1)c1ccc(Nc2nccc(N3CCCc4cc(O)ccc43)n2)cc1 [pyrintegrin] | 2.46 | 5.45 | 4.41 | 14.1 | 36% (active)
15 | COCCN1CCC(C(=O)NO)(S(=O)(=O)c2ccc(Oc3ccc(OC(F)(F)F)cc3)cc2)CC1 | 3.42 | 2.45 | 2.99 | 3.32 | 1.34%
16 | O=C(c1ccc(Cl)o1)N1CC2CNCC2C1 (stereo not given) | -0.08 | 1.51 | 2.2 | 1.83 | 0.93%
17 | CCCc1ncc(C[n+]2ccccc2C)c(N)n1 [amprolium] | 7.17 | 1.36 | 4.43 | -0.09 | 0.03%
18 | CSc1ccc(OCc2ncc([N+](=O)[O-])n2C)cc1 [fexinidazole] | -1.82 | -1.7 | -1.88 | -3.53 | -0.36%
19 | CS(=O)(=O)c1ccc(-c2cn3ccccc3n2)cc1 [zolimidine] | -3.68 | 0.55 | 3.07 | -5.22 | -2.8%
